Pf growth 48h: Primary qHTS for delayed death inhibitors of the malarial parasite plastid, 48 hour incubation; P. falciparum luciferase growth in erythrocytes, 48 h; Potency, µM (series often up to 28.7 µM), without a hit: at the top dose activity change, negative = inhibition, most hits filed as inhibitors; hit rate 5.9% among 310,000; note: potency is the fitted concentration of half-maximal effect; % is set by controls: 0 for no effect and ±100 for the full control effect
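Luminescence readout; reporter = integrated firefly luciferase in P. falciparum. RBC culture at 2% hematocrit, 0.1% parasitemia final, 37 C/5% CO2; decreased signal taken as growth inhibition.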
Pf growth 96h: Primary qHTS for delayed death inhibitors of the malarial parasite plastid, 96 hour incubation. P. falciparum luciferase reporter growth, 96 h. Potency, µM (titrated, usually from 28.7 µM), without a hit: top-dose activity change, negative = inhibition, hits mostly inhibitors. hit rate 6.9% among 320,000; note: potency is the fitted concentration of half-maximal effect; % is set by controls: 0 for no effect and ±100 for the full control effect
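P. falciparum expressing integrated firefly luciferase, in erythrocytes at 2% hematocrit, 0.05% parasitemia, incubated with compounds 96 h at 37 C, 5% CO2. Growth inhibition read as loss of luminescence; two-generation exposure targets delayed-death apicoplast inhibitors.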
Cycloheximide cs: Cycloheximide Counterscreen for Small Molecule Inhibitors of Shiga Toxin; cell reporter, cycloheximide protein synthesis inhibition counterscreen; max response, %; hit rate 12% among 300,000; AID 2314, 2010; in the data active = max response mostly above about 13%, no sharp cut-off; inactive = mostly below about 14%; note: read at 38.3 µM for the half of the compounds with a filed dose; 0% is about no effect
HCV inhibitor: qHTS Assay for Inhibitors of Hepatitis C Virus (HCV); Huh7.5.1 HCVcc-Cre infection, luciferase reporter, 44 h; Potency, µM (doses to about 41.8 µM), inactives show top-dose activity change, negative = inhibition, most hits filed as inhibitors; hit rate 3.4% among 340,000; AID 651820, 2012; note: potency is the fitted concentration of half-maximal effect; % is set by controls: 0 for no effect and ±100 for the full control effect
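A cell-based infection assay in which seeded cells (1,000 per well) receive test compound after 4 h, are inoculated with HCVcc-Cre at approximately 0.5 moi, and are incubated 44 h before luminescence detection.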
HCMV inh: qHTS Assay for inhibitors of the human cytomegalovirus (HCMV); HFF cells, HCMV-luciferase reporter, 72 h; hits give low values; activity change, negative = inhibition, % at 57.5 µM; hit rate 4.5% among 410,000; AID 1259415, 2018; in the data active = activity change below about -60%; inconclusive = no clear call, values can overlap the other calls; inactive = above about -39%; note: % is set by controls: 0 for no effect and ±100 for the full control effect
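Cell-based, HFFs, 1000 cells/well, 16 h 37C; cpds in DMSO + HCMV-luc, MOI 1 PFU/cell; 72 h 37C; OneGlo luminescence after 5 min RT; norm. to buffer vs Salinomycin 10uM.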
Shiga inhibitor: A qHTS for Small Molecule Inhibitors of Shiga Toxin. inhibition, % at 38.7 µM. AID 2315, 2010. Vero cells, Shiga toxin protein synthesis inhibition reporter. hit rate 9.2% among 290,000; in the data active = inhibition mostly above about 28%, no sharp cut-off; inactive = mostly below about 43%; note: 0% is about no effect
* = called active by the depositor; i = inactive; ? = inconclusive; . = not tested or not shown; ! = not active in a repeat; [ ] = another dose, or the depositor's remark. Only some compounds are listed: those with a hit (about 21% of all), similar ones and a draw of the others. Unless noted, calls come from the whole dose curve; as a rule, active = well fitted inhibition curve with a large enough effect; inconclusive = small, poorly fitted or top-dose-only effect, or another doubt; inactive = no such curve, though single readings can be large or run the other way.

SMILES	Pf growth 48h	Pf growth 96h	Cycloheximide cs	HCV inhibitor	HCMV inh	Shiga inhibitor
Cc1noc(/C=C/c2ccccn2)c1[N+](=O)[O-]	?	7%	1	-6%	-102*	-8
CCOC(=O)[C@H]1[C@H]2COc3cc(OC)ccc3[C@@H]2N2C(=O)CN(Cc3ccc(C)cc3)C(=O)[C@@]12C	10µM*	2.6µM*	.	2%	-17	.
COc1ccc(C(=O)/C=C2\NCCc3cc(OC)c(OC)cc32)cc1OC	10µM*	13µM*	-6	?	17	4
O=C(Cc1ccc(Cl)cc1)NCC(c1cccs1)S(=O)(=O)c1ccc(F)cc1 (stereo unspecified)	.	.	.	.	-11	.
COCCCn1c(-c2cccc(Cl)c2)nc2c1c(=O)[nH]c(=O)n2Cc1ccccc1	12µM*	10µM*	-2	-26%	-32	-3
COc1ccc(NC(=O)C(C)Sc2nnc3c4c(nc(-c5ccc(OC)cc5)n23)CC(C)(C)OC4)cc1 (stereo unspecified)	2.9µM*	?	-2	-24%	-37	-1
c1cncc(-c2csc(NCc3ccco3)n2)c1	.	?	32*	-5%	33	38*
COC(=O)c1nnn(-c2ccc(F)c(Cl)c2)c1C(=O)OC	-16%	-20%	1	0%	-4	-10
COc1ccc(OC)c2sc(N3CCN(C(=O)c4ccco4)CC3)nc12	.	.	.	.	-1	.
Cc1cccc(N2CCN(C(=O)CC(NC(=O)c3ccccc3Cl)c3ccccc3)CC2)c1C (stereo unspecified)	?	?	0	-1%	?	-3
CCOC(=O)c1c(NC(=O)CSc2nnnn2-c2ccccc2)sc2c1CC(C)(C)NC2(C)C	6.6µM*	2.6µM*	-3	-18%	.	-13
CCN(CCCNC(=O)CNC(=O)c1nn(-c2ccc(OC)c(OC)c2)c(=O)c2ccccc12)c1ccccc1	12µM*	?	-2	-8%	-24	-2
COc1ccc(-c2cc(C(F)(F)F)n3nc(C(=O)N4CCCCC4)cc3n2)cc1	?	35%	-2	11µM*	?	9
CC1CCCC(C)N1C(=O)COC(=O)C12CC3CC(CC(Cl)(C3)C1)C2 (stereo unspecified)	?	?	.	-7%	-63*	.
COc1cccc(NC(=O)Cn2c3ccc(OC)cc3c3nc4n(c(=O)c32)CCS4)c1	-2%	36%	-4	-18%	-40	-7
CN(C)c1oc(-c2ccccc2)nc1C#N	19%	?	-4	-18%	52	-11
COc1ccc(-c2csc(NC(=O)CSCc3c(C)noc3C)n2)cc1OC	?	?	-2	?	-13	-4
CCOc1ccc(Nc2nc3c(c(=O)[nH]2)CCCC3)cc1	2.3µM*	235%	7	-18%	-10	0
COc1ccccc1C(=O)NCC1CCN(c2ccc(S(=O)(=O)N3CCOCC3)cc2)CC1	.	3.3µM*	4	?	-76*	-11
O=C(Nc1cc(Cl)cc(Cl)c1)c1ccc(F)c(S(=O)(=O)N2CCCC2)c1	.	.	.	.	-23	.
CN(c1ccccc1)S(=O)(=O)c1ccc(Cl)nc1	10%	13%	8	-3%	-17	14
O=C(N/N=C/C=C\c1ccccc1[N+](=O)[O-])c1cccs1	17%	2.9µM*	12	?	-4	12
CC(C)C(=O)Nc1nnc(SCC(=O)NCc2cccs2)s1	-27%	?	-2	9%	-92*	-5
Oc1ccc(CCc2ccccn2)cc1	.	.	.	.	21	.
Cn1cccc1/C=C1\SC(=Nc2cccc(O)c2)NC1=O	2%	?	40*	-3%	25	100*
SMILES	Pf growth 48h	Pf growth 96h	Cycloheximide cs	HCV inhibitor	HCMV inh	Shiga inhibitor
CC(=O)c1cccc(S(=O)(=O)N2CCN(c3nc4cc(C)cc(C)c4cc3C#N)CC2)c1	?	-24%	-7	13µM*	4	-13
Cc1ccc(S(=O)(=O)Nc2cccc3c2O[C@H](CN(C)C(=O)Nc2cccc4ccccc24)[C@H](C)CN([C@H](C)CO)C3=O)cc1	.	.	.	-27%	2	.
OC[C@H]1O[C@@H]2O[C@H]3[C@H](O)[C@@H](O)[C@@H](O[C@H]4[C@H](O)[C@@H](O)[C@@H](O[C@H]5[C@H](O)[C@@H](O)[C@@H](O[C@H]6[C@H](O)[C@@H](O)[C@@H](O[C@H]7[C@H](O)[C@@H](O)[C@@H](O[C@H]8[C@H](O)[C@@H](O)[C@@H](O[C@H]1[C@H](O)[C@H]2O)O[C@@H]8CO)O[C@@H]7CO)O[C@@H]6CO)O[C@@H]5CO)O[C@@H]4CO)O[C@@H]3CO	1%	2%	.	.	.	.
Cc1cccc(-n2c(C)cc(C(=O)C(=O)Nc3nncs3)c2C)c1	.	.	.	.	1	.
CCCCS(=O)(=O)N1CN(S(=O)(=O)CCCC)C2NC(=O)NC21 (stereo unspecified)	36%	114%	45*	13%	20	22
Cc1ccc(S(=O)(=O)n2cc(-c3ccccc3)c3ccccc32)cc1	2.6µM*	?	.	?	-71*	.
Fc1ccccc1C1CCN(Cc2nc(CC3CC3)no2)C1 (stereo unspecified)	42%	?	28*	-19%	59	75*
CSCC(C)N1CCC(Oc2cccc(C(=O)NCc3ccccn3)c2)CC1 (stereo unspecified)	37%	-10%	5	10%	-19	1
COCCn1c(SCC(=O)N2CCCCC2)nc2c([nH]c3ccccc32)c1=O	12µM*	?	9	-6%	-34	-8
COC(=O)/C=C/c1cnc[nH]1	-7%	-33%	0	18%	-10	1
Cc1csc2ncc(C(=O)NCCC(c3ccccc3)c3ccccc3)c(=O)n12	-18%	11%	2	7%	-12	-3
Cc1ccc(C2(c3ccccc3)NC(=O)N(CC(=O)NCc3ccco3)C2=O)cc1C (stereo unspecified)	?	5.9µM*	.	?	?	.
COc1ccc(CCNC(=O)CN2C(=O)COc3ccc(S(=O)(=O)N4CCCC4)cc32)c(OC)c1	-29%	9.3µM*	2	?	-63*!	-10
O=C(Nc1ccccc1)Nc1ccc(-n2ccc(C(F)(F)F)n2)cc1	?	3.3µM*	39*	?	4	75*
Clc1cc(Cl)c(Cl)cc1Cl	20%	-27%	.	17%	-19	.
Nc1ccc2nc(SCC(=O)Nc3ccc(N4CCOCC4)c(Cl)c3)sc2c1	14%	2%	21*	?	-2	22
Cc1cccc(-c2nc(CNC(=O)c3ccco3)cs2)c1	50%	?	42*	?	4	106*
Clc1ccc(CCNC(c2ccc(Cl)cc2)c2nnc(-c3ccccc3)o2)cc1 (stereo unspecified)	.	.	.	.	8	.
COc1ccccc1CNC(=O)C1CCN(Cc2nc(-c3cccc(Cl)c3)oc2C)CC1	10µM*	i	3	?	-9	22
Cc1cccc(NC(=O)Cn2c(=O)oc3cc(S(=O)(=O)N4CCCCCC4)ccc32)c1	.	.	.	.	-32	.
CCCCSc1nc(-c2ccc(OC)cc2)ccc1C#N	.	.	.	.	2	.
COc1ccc(Cc2noc(CN(C)Cc3ccc(-n4cccn4)cc3)n2)cc1OC	-15%	2.1µM*	-3	?	-20	-16
O=C(CSCc1ccccc1)NCc1ccc2c(c1)OCO2	.	?	12	2%	24	-6

Screening data: PubChem BioAssay, National Center for Advancing Translational Sciences (NCATS)
